About 79,000 compounds went through this panel and 15% of them were active in at least one assay; those are over-represented in the sample as a whole. Unmarked numbers belong to inactive results. Active and inactive are the calls of the source. Cut-off read from the data, not from the text of the source: active = growth inhibition above about 70%; inactive = the rest. Where a SMILES comes first, the peptide text is derived from it. [ ]: non-standard residue; d: D form. The star is where a group is joined. ξ: configuration not given here. ξE = NC(CCC(=O)O)C(=O)O; Cbz = O=C(OCc1ccccc1)*
Key:
[1] = NCI Yeast Anticancer Drug Screen. Data for the rad50 strain (AID 155);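 note: 0% = growth of vehicle-only cultures of the same strain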; conditions: S. cerevisiae rad50 strain growth inhibition; at 50.0 µM; stronger effect = higher value
Outline: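 DNA repair mutant yeast, compound exposure, growth read-out; inhibition is taken relative to vehicle.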

[2] = NCI Yeast Anticancer Drug Screen. Data for the mec2-1 strain (AID 157); conditions: S. cerevisiae mec2-1 strain, at 50.0 µM, stronger effect = higher value
Outline: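 Using mec2-1 yeast: add compound, measure growth, express inhibition versus vehicle-treated cultures.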

[3] = NCI Yeast Anticancer Drug Screen. Data for the sgs1 mgt1 strain (AID 161);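 note: 0% = growth of cultures given vehicle only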; conditions: S. cerevisiae sgs1 mgt1 strain, at 50.0 µM, stronger effect = higher value
Outline: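 Percent growth inhibition was derived by comparing compound-exposed mutant yeast with vehicle-exposed cultures. The strain carries alterations in DNA damage repair.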

[4] = NCI Yeast Anticancer Drug Screen. Data for the cln2 rad14 strain (AID 165);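 note: 0% = growth equal to vehicle treated cultures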; conditions: S. cerevisiae cln2 rad14 strain, at 50.0 µM, stronger effect = higher value
Outline: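 Yeast strain cln2 rad14, bearing defects in cell cycle control and DNA repair, serves as the test system; values reflect growth inhibition compared with vehicle.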

[5] = NCI Yeast Anticancer Drug Screen. Data for the bub3 strain (AID 167); conditions: S. cerevisiae bub3 mutant strain, at 50.0 µM, stronger effect = higher value
Outline: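 In this screen, a yeast mutant lacking normal mitotic checkpoint function is challenged with compound. Relative growth versus vehicle gives the inhibition value.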

[6] = NCI Yeast Anticancer Drug Screen. Data for the mlh1 rad18 strain (AID 175); conditions: S. cerevisiae mlh1 rad18 strain growth inhibition; at 50.0 µM; stronger effect = higher value
Outline: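 Steps: expose repair-defective yeast to compound; measure growth; express inhibition against vehicle-treated controls.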

c1csc(-c2sc(-c3ccsc3)cc2Cc2ccsc2)c1
growth inhibition [1]: -23.1%
growth inhibition [2]: -20.1%
growth inhibition [3]: -32.9%
growth inhibition [4]: -14.4%
growth inhibition [5]: -26.6%
growth inhibition [6]: -23.3%

Cc1[nH]nc(-c2ccon2)c1N
growth inhibition [1]: -4.45%
growth inhibition [2]: -3.3%
growth inhibition [3]: -27.4%
growth inhibition [4]: -20.5%
growth inhibition [5]: 13.2%
growth inhibition [6]: -6.6%

O=C1CCCCC1N1CCCCC1 (configuration not stated)
growth inhibition [1]: -4.95%
growth inhibition [2]: -14.7%
growth inhibition [3]: 10.8%
growth inhibition [4]: 2.65%
growth inhibition [5]: -1.3%
growth inhibition [6]: 0%

O=C(Nc1ccc(Cl)cc1)Nc1nnc(-c2cccc(-c3nnc(NC(=O)Nc4ccc(Cl)cc4)o3)c2)o1
growth inhibition [1]: 39.1%
growth inhibition [2]: 34.3%
growth inhibition [3]: 36.4%
growth inhibition [4]: 21.7%
growth inhibition [5]: -3.5%
growth inhibition [6]: 14%

COc1ccc2[nH]c(=O)c(CO)c(CO)c2c1
growth inhibition [1]: 0.45%
growth inhibition [2]: -12.2%
growth inhibition [3]: -1%
growth inhibition [4]: -26.1%
growth inhibition [5]: 0.55%
growth inhibition [6]: 4.35%

O=C(O)c1ccc(NS(=O)(=O)Cc2ccccc2)cc1
growth inhibition [1]: -14.3%
growth inhibition [2]: -24.1%
growth inhibition [3]: -41.5%
growth inhibition [4]: -22.4%
growth inhibition [5]: -36.5%
growth inhibition [6]: -6.3%

CC(=O)Nc1ccc[n+](C)c1
growth inhibition [1]: 0.65%
growth inhibition [2]: 17.9%
growth inhibition [3]: -6.9%
growth inhibition [4]: -3.3%
growth inhibition [5]: 33.3%
growth inhibition [6]: -1.95%

CCOC(=O)NC(=O)c1cn(CCCOC(=O)CCCCCCCCCCC(=O)OCCCn2cc(C(=O)NC(=O)OCC)c(=O)[nH]c2=O)c(=O)[nH]c1=O
growth inhibition [1]: -28.5%
growth inhibition [2]: -24.2%
growth inhibition [3]: -12.4%
growth inhibition [4]: 18.6%
growth inhibition [5]: -0.95%
growth inhibition [6]: -18.9%

CC(=O)N1CCOCC1
growth inhibition [1]: 23.1%
growth inhibition [2]: 1.55%
growth inhibition [3]: 11.1%
growth inhibition [4]: -28.6%
growth inhibition [5]: -1.8%
growth inhibition [6]: 21.1%

Cc1cc(C)n(/N=C/c2ccccc2)c(=O)c1C#N
growth inhibition [1]: 7.3%
growth inhibition [2]: -10.3%
growth inhibition [3]: 0.55%
growth inhibition [4]: -0.55%
growth inhibition [5]: 35.6%
growth inhibition [6]: -0.05%

O=C(O)CCSCc1ccc(I)cc1
growth inhibition [1]: 35.1%
growth inhibition [2]: 35.5%
growth inhibition [3]: 54%
growth inhibition [4]: 34.2%
growth inhibition [5]: 47.6%
growth inhibition [6]: 37.3%

CC(C)C1CSC2N1C(=O)C2(OCc1ccccc1)C1CC1 (configuration not stated)
growth inhibition [1]: 3.3%
growth inhibition [2]: -22.4%
growth inhibition [3]: -3.2%
growth inhibition [4]: -16.2%
growth inhibition [5]: -20.1%
growth inhibition [6]: 9.1%

O=[N+]([O-])c1ccc(/C=C/[P+](c2ccccc2)(c2ccccc2)c2ccccc2)o1
growth inhibition [1]: 94.2% (active)
growth inhibition [2]: 97.5% (active)
growth inhibition [3]: 89.5% (active)
growth inhibition [4]: 83.5% (active)
growth inhibition [5]: 95.8% (active)
growth inhibition [6]: 93.7% (active)

N#Cc1ccc(NC(=NCC(=O)O)Nc2ccc3ccccc3c2)cc1
growth inhibition [1]: -16.2%
growth inhibition [2]: -30.6%
growth inhibition [3]: -14.6%
growth inhibition [4]: 25.8%
growth inhibition [5]: -26.3%
growth inhibition [6]: 8.25%

CCOC(=O)C(NC(=O)OC(C)(C)C)C(=O)OCC
growth inhibition [1]: -43.2%
growth inhibition [2]: -90.8%
growth inhibition [3]: -33.1%
growth inhibition [4]: -28.9%
growth inhibition [5]: 2.6%
growth inhibition [6]: -27.4%

O=C(Nc1cccc(Cl)c1)Oc1ccccc1
growth inhibition [1]: 17.6%
growth inhibition [2]: 4.45%
growth inhibition [3]: -4.3%
growth inhibition [4]: 16.4%
growth inhibition [5]: 15.3%
growth inhibition [6]: 8.2%

COC(=O)/C=C1/OC(c2ccc(C)cc2C)=CC1=O
growth inhibition [1]: 47.8%
growth inhibition [2]: 50.7%
growth inhibition [3]: 42.5%
growth inhibition [4]: 0.8%
growth inhibition [5]: 26.6%
growth inhibition [6]: 57.1%

NC(=O)c1nc2ccccc2nc1Nc1ccc(Cl)cc1Cl
growth inhibition [1]: 29%
growth inhibition [2]: 10.2%
growth inhibition [3]: 7.55%
growth inhibition [4]: -0.9%
growth inhibition [5]: 13%
growth inhibition [6]: 23.2%

O=C(O)CCC(NC(=O)OCc1ccccc1)C(=O)NCC(=O)O (configuration not stated) (Cbz-[ξE]-Gly-OH)
growth inhibition [1]: 12.3%
growth inhibition [2]: 2.85%
growth inhibition [3]: 0.35%
growth inhibition [4]: 46.8%
growth inhibition [5]: 3.15%
growth inhibition [6]: -6.5%

Cn1c(O)c2c(c1O)C(=Nc1ccccc1)c1ccccc1C2=O
growth inhibition [1]: 89.2% (active)
growth inhibition [2]: 98.5% (active)
growth inhibition [3]: 93% (active)
growth inhibition [4]: 94.2% (active)
growth inhibition [5]: 98.6% (active)
growth inhibition [6]: 97.9% (active)

CNC(=O)OCc1c(COC(=O)NC)c(C)n(-c2ccc(OC)cc2)c1C
growth inhibition [1]: 20.9%
growth inhibition [2]: 3.55%
growth inhibition [3]: 42.1%
growth inhibition [4]: 15.8%
growth inhibition [5]: 31.3%
growth inhibition [6]: 42.8%

OC(C1=NNC(C(O)c2ccccc2)=NN1)c1ccccc1 (configuration not stated)
growth inhibition [1]: -29%
growth inhibition [2]: 4.7%
growth inhibition [3]: 22%
growth inhibition [4]: -20.4%
growth inhibition [5]: -2.45%
growth inhibition [6]: 5.8%

Cc1cc(C(c2ccccc2)c2cc(C)cc(C(C)(C)CC(C)(C)C)c2O)c(O)c(C(C)(C)CC(C)(C)C)c1
growth inhibition [1]: 3.9%
growth inhibition [2]: 5%
growth inhibition [3]: -10%
growth inhibition [4]: 20.8%
growth inhibition [5]: 5.2%
growth inhibition [6]: 8%

C=CCOC(=O)NC(CCC(=O)O)C(=O)O (configuration not stated)
growth inhibition [1]: 21.1%
growth inhibition [2]: -0.35%
growth inhibition [3]: 19.3%
growth inhibition [4]: 11%
growth inhibition [5]: 3.4%
growth inhibition [6]: 21%

CC(=O)Oc1c(C)cc(C(=O)CO)cc1C
growth inhibition [1]: 34.7%
growth inhibition [2]: 15.4%
growth inhibition [3]: 27.7%
growth inhibition [4]: 6.75%
growth inhibition [5]: 14.4%
growth inhibition [6]: 31.8%

C/C(=N\NC(=S)N1CCN(c2ncccn2)CC1)c1ccccn1
growth inhibition [1]: -2.4%
growth inhibition [2]: -7.1%
growth inhibition [3]: -6.8%
growth inhibition [4]: -21.8%
growth inhibition [5]: 9.35%
growth inhibition [6]: 4.2%

O=c1[nH]c2cccnc2[nH]c1=O
growth inhibition [1]: -8%
growth inhibition [2]: -44%
growth inhibition [3]: -32.8%
growth inhibition [4]: 4%
growth inhibition [5]: -32.5%
growth inhibition [6]: -2.05%

NCCNC(=O)Cc1cccs1
growth inhibition [1]: 1.5%
growth inhibition [2]: -8.5%
growth inhibition [3]: -12.4%
growth inhibition [4]: -21.6%
growth inhibition [5]: 4.45%
growth inhibition [6]: -0.8%

O=C1CSC(c2cccc(F)c2)N1CCN1C(=O)CSC1c1cccc(F)c1 (configuration not stated)
growth inhibition [1]: 27.7%
growth inhibition [2]: 16.7%
growth inhibition [3]: 9.65%
growth inhibition [4]: 20.6%
growth inhibition [5]: 2.4%
growth inhibition [6]: -7.5%

Cc1nc(Cl)c(Cl)c(Cl)n1
growth inhibition [1]: 5%
growth inhibition [2]: -7.9%
growth inhibition [3]: -0.6%
growth inhibition [4]: 5.55%
growth inhibition [5]: -4%
growth inhibition [6]: -5.2%

N#C/C(C(=O)Nc1ccccc1)=C(/N)N1CCCC1
growth inhibition [1]: 18.4%
growth inhibition [2]: -15.7%
growth inhibition [3]: 1.85%
growth inhibition [4]: -5.65%
growth inhibition [5]: -14.3%
growth inhibition [6]: 25.6%

O=P(O)(O)OC1C(OP(=O)(O)O)C(OP(=O)(O)O)C(OP(=O)(O)O)C(OP(=O)(O)O)C1OP(=O)(O)O.[Zn+2] (configuration not stated)
growth inhibition [1]: -24.7%
growth inhibition [2]: -4.8%
growth inhibition [3]: -16.6%
growth inhibition [4]: 9.6%
growth inhibition [5]: -23%
growth inhibition [6]: -6.2%

COc1ccc(C(=O)N2CCCCC2)cc1
growth inhibition [1]: -31.1%
growth inhibition [2]: -15.8%
growth inhibition [3]: -3.8%
growth inhibition [4]: -26.6%
growth inhibition [5]: -0.9%
growth inhibition [6]: -12.2%

O=C(O)CC(Nc1ncccn1)C(=O)O (configuration not stated)
growth inhibition [1]: 3.05%
growth inhibition [2]: 6%
growth inhibition [3]: 10.7%
growth inhibition [4]: 24.1%
growth inhibition [5]: -6.1%
growth inhibition [6]: 5.4%

O=C(COc1ccc(Cl)cc1)Nc1ccc(I)cc1
growth inhibition [1]: 0.05%
growth inhibition [2]: -4.85%
growth inhibition [3]: 0.6%
growth inhibition [4]: -5.15%
growth inhibition [5]: -1.45%
growth inhibition [6]: 6.45%

S=C1CC(c2ccccc2)Sc2cc(Cl)ccc2N1 (configuration not stated)
growth inhibition [1]: -15.5%
growth inhibition [2]: -4.35%
growth inhibition [3]: 4.9%
growth inhibition [4]: 15.6%
growth inhibition [5]: -2.45%
growth inhibition [6]: -2.95%

CCN(CC)CCNc1cc(OC)c(N)c2cccnc12
growth inhibition [1]: 14.2%
growth inhibition [2]: 19.9%
growth inhibition [3]: -2.7%
growth inhibition [4]: -6.75%
growth inhibition [5]: 46.6%
growth inhibition [6]: 40.4%

CC12C3CC4C5CC(C(C53)[C@@H]1NCc1ccccc1)C42 (some centres not stated)
growth inhibition [1]: 44.8%
growth inhibition [2]: 6.8%
growth inhibition [3]: 19.2%
growth inhibition [4]: 35.4%
growth inhibition [5]: 32.9%
growth inhibition [6]: 21.9%

Oc1ccc(-c2nc(-c3cccnc3)c(-c3ccc(Cl)cc3)[nH]2)cc1
growth inhibition [1]: 3.25%
growth inhibition [2]: -19.2%
growth inhibition [3]: 19.9%
growth inhibition [4]: 12.8%
growth inhibition [5]: 39.6%
growth inhibition [6]: 81.7% (active)

O=C(NCc1cccs1)OC1CC2CCC1C2 (configuration not stated)
growth inhibition [1]: 1.6%
growth inhibition [2]: -7.45%
growth inhibition [3]: 10.8%
growth inhibition [4]: -14.8%
growth inhibition [5]: -8%
growth inhibition [6]: 20.4%

CCCCOCCOC(=O)C(C)O (configuration not stated)
growth inhibition [1]: 18.9%
growth inhibition [2]: 13.7%
growth inhibition [3]: 11.9%
growth inhibition [4]: 6.6%
growth inhibition [5]: -1%
growth inhibition [6]: 6.4%

N#CC(CN1CCCCC1)c1ccccc1 (configuration not stated)
growth inhibition [1]: 5.4%
growth inhibition [2]: 1.55%
growth inhibition [3]: 5.2%
growth inhibition [4]: -41.4%
growth inhibition [5]: -8.75%
growth inhibition [6]: 0.8%

From PubChem BioAssay (NCI)
